# From PubChem BioAssay (Tox21)
# Active and inactive are the calls of the source. Calls follow the shape of the dose curve; as a rule, active = well fitted curve in the direction sought with a large enough effect in the repeat runs; inconclusive = weak or mixed curves; inactive = flat fitted curve, though single readings scatter. Starred links: 1 amine or outer side, 2 acyl side, 3 side chain; linkers in the order of their positions; H or OH if unused. Positions of bridges follow the written chain, without caps; N, C: chain ends. Non-standard residues stand in square brackets, D forms with d. Residues, ends and D or L forms follow the SMILES beside them. Chains are numbered I, II in the order given. Actinocin(9to1) = Cc1c2oc3c(C)ccc(C(=O)[*:1])c3nc-2c(C(=O)[*:2])c(N)c1=O; NMeV = CN[C@H](C(=O)O)C(C)C; Sar = CNCC(=O)O
# Assay: qHTS assay to test for compound auto fluorescence at 590 nm (red) in HepG2 cell free culture (AID 720684)
# Conditions: cell-free medium autofluorescence, red 540/590 nm; series mostly up to 91.3 µM
# Excerpt: U.S. Tox21 Program National Center for Advancing Translational Sciences [NCATS] NIH Chemical Genomics Center [NCGC] U.S. Environmental Protection Agency [EPA] National Institutes of Environmental Health Sciences [NIEHS] National Toxicology Program [NTP] U.S. Food and Drug Administration [FDA] Tox21 Assay Overview: Compound auto fluorescence often interferes with screening of the compound library against various biological targets and signaling pathways. Some of these compounds may have fluorophoric properties. Such properties may interfere with the assay outputs resulting in false positives and/or negatives. To decrease such complications and ensure the compound activities are relevant in terms of biological response, the Tox21 10K compound library was screened for auto fluorescence. From the fluorophores used as reporter signals in our screening assays, the auto fluorescence equivalencies of compounds against three fluorophores have been evaluated: Triamterene, Fluorescein and Rose Bengal sodium for blue, green and red fluorescence, respectively. The fluorescence intensities were measured using Excitation/Emission wavelengths at 405/460nm, 485/535nm and 540/590nm for blue, green and red labels, respectively. This assay includes the red fluorescence data.
# Tox21 Assay Protocol Summary: 5 uL of culture medium (MEM containing 10% FBS) per well was dispensed into black wall/clear bottom 1536-well plates using a Multidrop Combi Dispenser (ThermoFisher Scientific, Waltham, MA). After 23 nL compound or DMSO vehicle was transferred into assay plate by a pintool work station (Kalypsys, San Diego, CA), fluorescence intensities in the assay plates were measured by an Envision (PerkinElmer, Shelton, CT) plate reader using three labels for measuring blue, green and red fluorescence at […] 460, 535 and 590nm respectively.
# % is scaled to controls: 0 for no effect and ±100 for the full control effect.
SMILES,outcome,"fluorescence, % of Rose Bengal"
Nc1cc(Cl)c(-c2cc(Cl)c(N)cc2Cl)cc1Cl,inactive,
c1ccc2cc3c(ccc4ccccc43)cc2c1,inactive,
C[N+]1([O-])CCOCC1,inactive,
CCOC(=O)C(C)C(C)=O (stereo not given),inactive,
Cc1ccc(S(=O)(=O)Oc2ccc(N=Nc3ccc(-c4ccc(N=Nc5c(O)ccc6cc(S(=O)(=O)O)cc(S(=O)(=O)O)c56)c(C)c4)cc3C)cc2)cc1,inactive,
O=C1CC2(CCCC2)CC(=O)N1CCCCN1CCN(c2ncccn2)CC1,inactive,
CC(=O)CC(C)=O,inactive,
COc1nc(C)nc(Cl)c1NC1=NCCN1,,0.527% [at 18.6 µM] (inactive)
COC(=O)/C=C/c1ccccc1,inactive,
Cc1cccc2n[nH]nc12,inactive,
CC(=O)OCCOCCOCCOC(C)=O,inactive,
[Cl][In]([Cl])[Cl],inactive,
C1COC(NC(C2CC2)C2CC2)=N1,inactive,
CCCCCCC(O)CCCCCCCCCCC(=O)O (stereo not given),inactive,
CC1COc2c(N3CCN(C)CC3)c(F)cc3c(=O)c(C(=O)O)cn1c23 (stereo not given),inactive,
Cc1cc(C2(c3cc(C)c(O)cc3C)OS(=O)(=O)c3ccccc32)c(C)cc1O,inactive,
CCCCOCCOC(=O)c1ccccc1C(=O)OCCOCCCC,inactive,
CC(C)CCCCCCc1ccc(O)cc1,inactive,
Oc1c(Cl)cc(Cl)c(Cl)c1Cc1c(O)c(Cl)cc(Cl)c1Cl,inactive,
CN1C(=O)c2ccc([N+](=O)[O-])cc2C1=O,inactive,

SMILES,outcome,"fluorescence, % of Rose Bengal"
CCN(CC)c1ccc2c(C)cc(=O)oc2c1,inactive,
OCC(CO)N[C@H]1C[C@](O)(CO)[C@@H](O)[C@H](O)[C@H]1O,inactive,
CNCCC(Oc1ccc(C(F)(F)F)cc1)c1ccccc1 (stereo not given),inactive,
CC(C)(C)c1ccc(O)c(C(C)(C)C)c1,inactive,
C=C(C)C1CC=C(C)C(OC(C)=O)C1 (stereo not given),inactive,
CC(=O)Nc1ccc(C(=O)CCl)cc1,inactive,
CC(C)(C)c1ccccc1,inactive,
"Cc1c2oc3c(C)ccc(C(=O)N[C@@H]4C(=O)N[C@H](C(C)C)C(=O)N5CCC[C@H]5C(=O)N(C)CC(=O)N(C)[C@@H](C(C)C)C(=O)O[C@@H]4C)c3nc-2c(C(=O)N[C@@H]2C(=O)N[C@H](C(C)C)C(=O)N3CCC[C@H]3C(=O)N(C)CC(=O)N(C)[C@@H](C(C)C)C(=O)O[C@@H]2C)c(N)c1=O (I: T[dV]P[Sar][NMeV] / II: T[dV]P[Sar][NMeV]; ester I:1-I:C, II:1-II:C; linker I:N-II:N via Actinocin(9to1))",inactive,
CCN(CC)CCOc1ccc(/C(=C(\Cl)c2ccccc2)c2ccccc2)cc1,inactive,
CCC(CO)(CO)COCC(CC)(CO)CO,inactive,
OCCOCCN1CCN(C(c2ccccc2)c2ccc(Cl)cc2)CC1 (stereo not given),inactive,
CCCOC(=O)c1cc(O)c(O)c(O)c1,inactive,
O=C(O[C@@H]1Cc2c(O)cc(O)cc2O[C@@H]1c1cc(O)c(O)c(O)c1)c1cc(O)c(O)c(O)c1,inactive,
COC(c1ccccc1)(c1ccccc1)[C@H](Oc1nc(C)cc(C)n1)C(=O)O,inactive,
O=C1NCC2(CCN(CCc3ccccc3)CC2)O1,inactive,
Cc1cc(OCCOCC[N+](C)(C)Cc2ccccc2)ccc1C(C)(C)CC(C)(C)C,inactive,
CCCCC(CC)COC(=O)CC(C(=O)OCC(CC)CCCC)S(=O)(=O)O (stereo not given),inactive,
Cc1c(O)cccc1C(=O)N[C@@H](CSc1ccccc1)[C@H](O)CN1C[C@H]2CCCC[C@H]2C[C@H]1C(=O)NC(C)(C)C,inactive,
Clc1ccc2c(c1)C(N1CCNCC1)=Nc1ccccc1O2,inactive,
Cc1scc2c1N(C(=O)CN1CCN(C)CC1)c1ccccc1NC2=O,inactive,
